Data: ChEMBL document CHEMBL3988442, “University of Dundee, Small-Polar-MMV Screening Library” (2021)
Out of some 48,000 compounds screened, about 13,000 (27%) showed an effect of 50% or more. The list shows a part of the results.

System: Wolbachia pipientis
Assay: Anti-Wolbachia Cell-Based Screen
Type: functional
Set-up: scale not given: in the data most compounds retested in dose-response had high values
Conditions: 5 µM

Structure (SMILES)	Percent Effect
O=C(Cn1nc(C(F)(F)F)c(Br)c1C1CC1)N1CCOCC1	103.1%
CCOc1ccc(CC(=O)N2CCCC(n3nc(C)nc3C)C2)cc1 (stereo not given)	81.54%
CN(C)C(=O)C1CCCN1c1ccnc2ccsc12 (stereo not given)	-11.69%
Cc1cc(C(=O)N2CCCC(n3cccn3)C2)c(C)n1C1CC1 (stereo not given)	121.6%
COCC1CN(C(=O)Nc2cc(-n3cccc3)ccc2F)CCO1 (stereo not given)	0.4358%
O=C(Cn1cnc(NC(=O)CC2CCCC2)n1)NCc1ccccc1	-4.841%
CCOCC1CN(S(C)(=O)=O)Cc2cnn(CC3CCOCC3)c21.O=C(O)C(F)(F)F (stereo not given)	-18.06%
CCc1ccccc1OC1CN(C(=O)CN(C)Cc2ccncc2)C1	0.8406%
Cc1nc[nH]c1CN1CCCC(CNC(=O)c2ccncn2)C1 (stereo not given)	-3.697%
Cc1ccsc1C(=O)N1CCN(Cc2cscn2)CC1	118.4%
O=C(Nc1ccccc1)N1C[C@H]2CC[C@@H]1CN(Cc1ccccc1)C2	-24.67%
Cc1cnn(CC2CCCN2Cc2nccn2C)c1 (stereo not given)	-1.089%
c1cc(CNCc2ccnc(N3CCOCC3)c2)c2c(c1)OCCO2	-3.552%
Cc1nn(C)c(C)c1CN(Cc1cccn1-c1cccnc1)C(C)C	-3.784%
O=C(NC1CC1)N1CCOC2(CCCN(c3cccc(F)c3)C2)C1 (stereo not given)	-2.504%
Cc1cc(N(C)Cc2snnc2C)nc(-c2cccnc2)n1	5.151%
O=C(O)C(F)(F)F.O=C(c1cocn1)N1CCC2(CC1)CC(Oc1ccccn1)CO2 (stereo not given)	3.532%
O=C(C1CCCC1)N1CCC(C2CCN(Cc3ccc(Cl)cc3)C2)CC1 (stereo not given)	14.43%
CCc1cnc(N2CCc3ncnc(N4CCN(C)CC4)c3CC2)nc1.O=C(O)C(F)(F)F	-0.8279%
Cc1ccc(S(=O)(=O)NC[C@H]2OC[C@@H](NCc3ccccc3)[C@@H]2O)cc1	-16.71%

Structure (SMILES)	Percent Effect
CC1CCCN(C(=O)c2cccc(CS(C)(=O)=O)c2)C1 (stereo not given)	-2.941%
CNS(=O)(=O)C1CCN(c2cc(C(C)C)nc(C(C)C)n2)C1 (stereo not given)	80.93%
CN(C(=O)c1cccnc1)C1CCCN(CCc2ccccc2)C1 (stereo not given)	-6.072%
COCCN1CCC(CNC(=O)C2(c3cc(C)cc(C)c3)CC2)CC1	106.5%
COCc1nc(C(=O)NS(=O)(=O)c2cc(F)ccc2F)cs1	4.131%
O=C(CCN1CCCCO1)N1CC[C@H](O)[C@@H](O)C1	-19.59%
COc1cc(C(C#N)NC(=O)CC2=CCCCC2)cc(OC)c1OC (stereo not given)	-9.8%
O=C(C1CCOCC1)N1CCOC(CC2CCCCC2)C1 (stereo not given)	10.22%
Cc1cc(C(C)(O)CNC(=O)CCOCC(C)C)c(C)o1 (stereo not given)	51.29%
CCc1cnc(CN(C)C2CCN(CCc3ccccn3)C2)o1 (stereo not given)	-9.613%
c1ccc(-c2noc(CCCN3CCCC3Cn3cncn3)n2)cc1 (stereo not given)	100.9%
O=C(CCc1ccccc1)N1CCC(c2n[nH]c(C3CC3)n2)CC1	-4.114%
CCc1nc2n(n1)CC(NCCc1cccs1)CC2 (stereo not given)	-19.61%
N#CCSCC(=O)NCC1CCCCC1	102.7%
O=C(NCc1ccncc1)N1CCSCC1c1ccc(Cl)cc1 (stereo not given)	-11.62%
Cn1cc(C(=O)N[C@H]2CN(Cc3nccs3)[C@@H]3CCCO[C@H]23)cn1.O=C(O)C(F)(F)F	-3.983%
Cn1cnnc1CNC(=O)Nc1cc(C(F)(F)F)c[nH]c1=O	-11.16%
NC(=O)c1cccc(CNC/C=C/c2ccccc2)c1	-6.459%
CCCNC(=O)c1cc2c(s1)CCN2c1ncccn1	122.6%
COCCC1(CNC(=O)NCC2CCCN(C)C2)CCC1 (stereo not given)	8.648%

Structure (SMILES)	Percent Effect
Cc1cccc(COC[C@]23COC[C@H]2CN(C(=O)c2ccsc2)C3)n1	4.122%
COC(=O)CCC(=O)N1CCc2[nH]nc(-c3ccc(F)c(F)c3)c2C1	3.026%
Cn1cc(N2CC3(CCN(Cc4nccn4C)C3)CC2=O)cn1.O=C(O)C(F)(F)F (stereo not given)	-13.1%
CC(=O)NCC(=O)N1C[C@@H]2CC[C@H](Oc3ccccc3Cl)[C@@H]2C1	95.47%
Cc1ncc(S(C)(=O)=O)c(N(C)CCCc2cnn(C)c2)n1	106.8%
COc1ncccc1NC(=O)C1CCS(=O)(=O)C1 (stereo not given)	1.624%
CN(C)CCN1CCC(NC2CSCCc3ccccc32)CC1 (stereo not given)	-11.44%
CN(Cc1cc(-c2cccnc2)no1)C(=O)C1CCCN1S(C)(=O)=O (stereo not given)	-3.149%
CCN1C(=O)C2(CCOCC2)c2cc(NC(=O)COC)ccc21	1.52%
CN(C)c1nc(CNC(=O)NC2CCc3ccccc32)cs1 (stereo not given)	14.75%
Cc1nnc2ccc(NCC3(N4CCCCC4)CCOCC3)nn12	-7.148%
COc1ccc(NC(C)C(=O)NCCc2cccs2)cc1F (stereo not given)	-5.142%
Cn1cc(NC(=O)N2CCC(c3ccccc3)CC2)ccc1=O	-11.38%
CN(Cc1ccco1)Cc1ccccc1CNC(=O)c1cnc[nH]1	-12.45%
O=C(O)C(F)(F)F.O=S(=O)(C1CC1)N1CCC2(CCCN(c3ncccn3)C2)C1 (stereo not given)	97.03%
CCN(C1CCN(c2cccc(F)c2C(C)=O)CC1)S(C)(=O)=O	-1.557%
COc1cccc(CNC2CCCOc3cc(C)ccc32)n1 (stereo not given)	-12.28%
Cn1c(Cn2ncc(N3CCCCC3)cc2=O)nc2ccccc21	93.17%
Cc1cc(C(F)(F)F)nc(CCNC(C)Cn2nc(C)cc2C)n1 (stereo not given)	119.2%
Cc1cc(C)c2nc(CN3CCC(C#N)CC3)cc(O)c2c1	-6.492%
